Bioassay records (PubChem BioAssay)
An excerpt weighted towards active compounds, which were near 1.3% of everything screened.
SARS 3CLpro inh – SARS-CoV 3CLpro protease inhibition | P0C6X7 | recombinant SARS-CoV 3CLpro, quenched FRET peptide cleavage | inhibition, % at 6 µM | 0.14% of 290,000 active | AID 1706; in the data active = inhibition above about 12%
CCHF vOTU inh – blocks the CCHF virus ovarian tumor domain protease; inhibition, % at 11.5 µM; AID 651958; CCHFV vOTU protease, Pep-AMC fluorescence; 0.55% of 370,000 active; in the data active = inhibition above about 30%; also: 0% = vehicle wells with enzyme and 100% = no enzyme wells
PrP 5UTR inh – inhibition of PrP 5' UTR reporter expression. cell-based PrP 5' UTR mRNA reporter, plate reader. inhibition, % (concentration not given with the values). 0.35% of 340,000 active. AID 488862; in the data active = inhibition above about 52%; also: 0 = median of the neutral control wells
PrPC surface inh – inhibitors of human cell surface prion protein PrPC | P04156 | TR-FRET read-out | inhibition, % at 13.8 µM | 0.43% of 370,000 active | AID 720596; in the data active = inhibition above about 24%; also: 0% = median of the test wells and 100% = reference compound wells
PrPC TRFRET cf – cell surface PrPC inhibition, TR-FRET confirmation; shares compounds with PrPC surface inh; cell surface PrPC level; inhibition, % at 13.8 µM; 65% of 1,500 active; in the data active = inhibition above about 25%
LD9 cytotox – kills or reduces viability of LD9 cells in PrPc counter-screen | shares compounds with PrPC surface inh | LD9 cells cytotoxicity, luminescence viability | inhibition, % at 13.8 µM | 29% of 1,500 active; in the data active = inhibition above about 9.5%
Starred values were filed as active, the others as inactive; x = no result given.

SMILES	SARS 3CLpro inh	CCHF vOTU inh	PrP 5UTR inh	PrPC surface inh	PrPC TRFRET cf	LD9 cytotox
Cc1nn(Cc2ccc(Cl)c(Cl)c2)c(C)c1NC(=O)c1cc(CC(C)C)on1	5	9	-8	49*	51*	1
CC(C)(C)C(=O)Cn1c[n+](N)cn1	-2	0	-31	5	x	x
CCOC(=O)C1(CCOC)CCCCC1=O (stereo unspecified)	x	2	x	-7	x	x
CCCCCCCCCn1c2c(c(=N)c3c1CCC3)CCCC2	-1	x	-14	x	x	x
O=C(Nc1oc2ccccc2c(=O)c1-c1ccc2c(c1)OCO2)c1ccco1	x	26	x	33*	28*	3
O=C(Nc1ccc(F)cc1)Nc1cc(OCC(F)(F)F)cc(OCC(F)(F)F)c1	2	-11	-4	44*	44*	27*
CCn1c2ccccc2c2cc(N=C3SC(CC(=O)Nc4ccccc4OC)C(=O)N3CCOC)ccc21 (stereo unspecified)	3	4	-1	-2	x	x
COc1cc(C(=O)NC2CCCCN(Cc3cccc(C(F)(F)F)c3)C2=O)cc(OC)c1OC (stereo unspecified)	x	2	x	49*	8	-7
COc1cccc(-c2ncc3ccccc3c2COC(=O)N(C)C)c1	x	-8	-6	5	x	x
Cc1nc(SCCC(=O)O)c2ccccc2n1	1	7	1	103*	119*	3
Cc1nc(SC2CCOC2=O)c2c(C)c(C)sc2n1 (stereo unspecified)	0	3	-4	98*	103*	-3
Cc1nnc(SCC(=O)Nc2ccccc2)c2ccccc12	-7	-16	-15	3	x	x
CCCn1c(N)c(C(=O)CSc2nnc(N)s2)c(=O)[nH]c1=O	x	7	-14	42*	43*	4
COc1ccc(-c2cc(CNc3nc(NC(C)C)nc4cc(-c5ccccc5)sc34)on2)cc1	x	11	x	25*	40*	7
CCNC(=O)N1CCN(c2ccc(N3CCN(C(=O)NCC)[C@H](C)C3)c(C)c2)[C@H](C)C1	x	10	x	-6	x	x
Clc1ccc(-c2csc(N/N=C/c3ccc4c(c3)OCO4)n2)cc1	2	-10	-17	-2	x	x
Cn1nnnc1SCc1nc2scc(-c3ccc(Cl)cc3)c2c(=O)[nH]1	3	-5	-30	32*	26*	6
CC(O)CC(=O)OC[C@]12CC[C@H]3[C@@](C)(CC[C@H]4C(C)(C)CCC[C@]34C)[C@@H]1CC(C1=CC(=O)OC1O)O2 (stereo partly specified)	x	14	x	34*	26*	64*
Cc1ccc(S(=O)(=O)Nc2ccccc2N(C)S(=O)(=O)c2ccc(C)cc2)cc1	x	4	-5	26*	18	9.7*
O=C(c1cc(COc2ccc3ncccc3c2)on1)N1CCCC1	-2	0	-2	42*	42*	9
COc1ccc(NC(=O)NNC(=O)COc2ccc3cc(Br)ccc3c2)cc1OC	-3	4	-24	42*	69*	-7
Cc1ccccc1Cn1nc(C)c(NC(=O)c2cc(CC(C)C)on2)c1C	-1	-2	-12	7	x	x
CCOC(=O)/C(C#N)=C/C=C1/C=CC=CN1C	2	15	-38	-9	x	x
Cc1nn(-c2ccccc2)c(C)c1/C=N/NC(=O)c1cc(-c2ccc(Br)s2)[nH]n1	-3	2	-12	-6	x	x
O=C(Sc1cccc2cccnc12)c1ccccc1Br	7	-1	29	30*	12	83*
SMILES	SARS 3CLpro inh	CCHF vOTU inh	PrP 5UTR inh	PrPC surface inh	PrPC TRFRET cf	LD9 cytotox
CSc1ccccc1NC(=O)c1ccc([N+](=O)[O-])cc1	0	-8	-8	-29	x	x
CCCCCCCCN1C(=O)[C@@H](CC(=O)NCc2ccc(OC)c(OC)c2)C[C@@]2(C(=O)OC)C1=C[C@H](C1CCCC1)O[C@@H]2C	x	23	x	-2	x	x
O=S(=O)(/C(=C/c1ccc(C(F)(F)F)cc1)c1nc2ccccc2[nH]1)c1ccccc1	-1	6	-71	38*	79*	97*
O=C(Nc1ccc(Br)c2ccccc12)c1ccc2ccccc2c1O	7	-1	-32	35*	64*	21*
CSc1ccccc1-c1n[nH]c(=S)o1	-4	0	-22	66*	83*	-7
COc1ccc(C(N)c2csc(NC(=O)Nc3ccccc3C(C)(C)C)n2)cc1 (stereo unspecified)	x	4	x	30*	7	-6
O=C(O)CSc1ccc2ccccc2n1	1	6	-6	58*	58*	-1
C[C@H](Nc1ccc(C(F)(F)F)cc1[N+](=O)[O-])C(=O)O	0	-8	2	-4	x	x
O=C1c2ccccc2-c2onc3ccc(NCc4ccco4)c1c23	1	x	-10	x	x	x
CCCC(=O)NC(c1ccccc1Cl)c1ccc2cccnc2c1O (stereo unspecified)	3	1	20	27*	28*	34*
CCCOc1ccc(C(CC(=O)O)NC(=O)c2sc3ccccc3c2Cl)cc1 (stereo unspecified)	7	17	-13	43*	34*	-5
COc1ccc(OC)c(NC(=O)CCNC(=O)Cn2cnc3ccccc3c2=O)c1	8	-13	-13	6	x	x
COc1ccc(C(=O)Nc2cccc(C(=O)NCc3ccco3)c2)cc1	8	-2	-31	27*	20	5
CC(=O)COc1ccc2c(-c3ccccc3)cc(=O)oc2c1C	-2	-2	0	-8	x	x
Cc1onc(-c2ccccc2Cl)c1-c1nc(-c2ccccn2)no1	-1	-5	-10	11	x	x
Cn1c2ccccc2c2cc(/C=N/NC(=O)c3ccccc3F)ccc21	5	-2	-21	47*	14	0
CC(C)c1ccc(-n2c(-c3ccccc3)c[n+]3c2CCc2ccccc2-3)cc1	-1	2	-8	41*	50*	37*
CC(=O)c1ccc(S(=O)(=O)Nc2ccc(N3CCOCC3)cc2)cc1	-2	-8	-11	8	x	x
CCOC(=O)Nc1nc(-c2ccccc2)c(C(=O)c2ccc(Cl)cc2)s1	4	15	-1	25*	16	9.6*
CCOC(=O)c1c(C)[nH]c(N=Nc2ccccc2)c1C	6	12	-119	-2	x	x
NNC(=O)C(=O)Nc1ccc(O)cc1	-3	-14	-45	31*	-3	-6
CCOC(=O)C1CN(S(=O)(=O)c2ccc(C)cc2)c2cc(S(=O)(=O)CC)ccc2O1 (stereo unspecified)	5	2	-25	2	x	x
CCc1cccc(CC)c1N(COC)C(=O)Cn1c(CO)nc2ccccc21	1	3	-23	8	x	x
CCc1ccc(C(=O)NNC(=O)c2ccc3c(=O)n4c(nc3c2)CCC4)cc1	-2	18	-8	4	x	x
